Laboratory results taken from paper PMC9838217, “Structure of SALL4 zinc finger domain reveals link between AT-rich DNA binding and Okihiro syndrome”.
Residue numbers refer to the chain shown, from its start.

Key:
[1] = biological target: T1, SALL4 ZFC4 R900W (HT-SELEX) (Mus musculus, UniProt Q8BX22 870-940, R900W); assay: HT-SELEX; high values mean tight binding; details: protein: recombinant; vector His6-GST; dsDNA, one strand shown
T1 sequence: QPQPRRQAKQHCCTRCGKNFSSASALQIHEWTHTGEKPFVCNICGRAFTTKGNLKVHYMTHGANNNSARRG
Method in brief: (§1)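 Binding signal is defined as the fold change of each canonical k-mer's read fraction versus the initial random library. Selections used 1 µg of purified recombinant mouse SALL4 zinc finger cluster 4 (residues 870–940) with library DNA (1.5 µg first cycle, 200 ng later) in 100 µl of 10 mM Tris–HCl pH 7.5, 50 mM NaCl, poly(dI-dC) and DTT, for 10 min at room temperature, followed by Ni2+ bead capture, washing and PCR. Up to 6 such cycles were run in triplicate before MiSeq sequencing and 6-mer scanning.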

[2] = biological target: T2, SALL4 ZFC4 G921D (HT-SELEX) (Mus musculus, UniProt Q8BX22 870-940, G921D); assay: HT-SELEX; high values mean tight binding; details: protein: recombinant; vector His6-GST; dsDNA, one strand shown
T2 sequence: T1 sequence with W31R, G52D
Method in brief: as §1

| Sequence | binding signal [1] [fold-change vs cycle 0] | binding signal [2] [fold-change vs cycle 0] |
| --- | --- | --- |
| CGGAGC | 0.166 ± 0.00611 | 0.286 ± 0.0677 |
| CGAGCG | 0.115 ± 0.0072 | 0.24 ± 0.0639 |
| CGACGA | 0.288 ± 0.00345 | 0.415 ± 0.0734 |
| CCGCGC | 0.0273 ± 0.00598 | 0.0941 ± 0.0469 |
| CGGCCG | 0.0289 ± 0.00511 | 0.105 ± 0.0554 |
| CTCTTA | 1.6 ± 0.108 | 1.46 ± 0.111 |
| CGCTCA | 0.311 ± 0.0311 | 0.445 ± 0.0603 |
| CCCCGC | 0.0783 ± 0.012 | 0.179 ± 0.0709 |
| AAGGCC | 0.32 ± 0.0161 | 0.435 ± 0.0818 |
| GCAGCA | 0.247 ± 0.0238 | 0.368 ± 0.0645 |
| ACTATG | 1.37 ± 0.0399 | 1.34 ± 0.0843 |
| ACTGCG | 0.289 ± 0.0171 | 0.407 ± 0.0604 |
| CACCCC | 0.309 ± 0.0175 | 0.407 ± 0.058 |
| ATCGCG | 0.221 ± 0.00468 | 0.363 ± 0.0564 |
| CTGCCC | 0.166 ± 0.00951 | 0.291 ± 0.0763 |
| CCGGCA | 0.108 ± 0.00217 | 0.221 ± 0.0662 |
| CCCCCC | 0.217 ± 0.0203 | 0.314 ± 0.0628 |
| GGCGCA | 0.0622 ± 0.0107 | 0.16 ± 0.0742 |
| GCGCAC | 0.0689 ± 0.0069 | 0.167 ± 0.0842 |
| GCGCCC | 0.0344 ± 0.0044 | 0.116 ± 0.0623 |
| GAGCGA | 0.326 ± 0.0151 | 0.483 ± 0.0727 |
| AGAGCC | 0.335 ± 0.0199 | 0.505 ± 0.0782 |
| GTGGCA | 0.276 ± 0.00829 | 0.424 ± 0.0569 |
| GGGCCC | 0.0676 ± 0.00899 | 0.178 ± 0.0632 |
| CAGGGG | 0.308 ± 0.0124 | 0.417 ± 0.0612 |
| GCCTCA | 0.364 ± 0.0186 | 0.513 ± 0.0755 |
| GCGACC | 0.112 ± 0.0125 | 0.237 ± 0.0806 |

| Sequence | binding signal [1] [fold-change vs cycle 0] | binding signal [2] [fold-change vs cycle 0] |
| --- | --- | --- |
| CGTGCC | 0.121 ± 0.0106 | 0.246 ± 0.0768 |
| ACGCTC | 0.345 ± 0.00842 | 0.503 ± 0.071 |
| GGCGTA | 0.242 ± 0.0221 | 0.377 ± 0.0541 |
| CCTGCC | 0.172 ± 0.00852 | 0.294 ± 0.0738 |
| CAAGCC | 0.349 ± 0.0256 | 0.491 ± 0.0577 |
| GACGGC | 0.105 ± 0.00605 | 0.211 ± 0.0714 |
| AGCGGA | 0.313 ± 0.018 | 0.432 ± 0.054 |
| ATGGGC | 0.3096 ± 0.00283 | 0.446 ± 0.0581 |
| GCCAGA | 0.289 ± 0.0233 | 0.414 ± 0.0657 |
| ACAGCC | 0.328 ± 0.00712 | 0.462 ± 0.0935 |
| CAGCCC | 0.16 ± 0.0179 | 0.287 ± 0.0742 |
| GAGGCC | 0.158 ± 0.00288 | 0.286 ± 0.0765 |
| GGGGAC | 0.299 ± 0.0209 | 0.403 ± 0.0552 |
| ACGCAG | 0.305 ± 0.0196 | 0.422 ± 0.0649 |
| CGACCC | 0.172 ± 0.00839 | 0.317 ± 0.0852 |
| CCCACC | 0.282 ± 0.00918 | 0.397 ± 0.0572 |
| AGGCTG | 0.37 ± 0.0148 | 0.493 ± 0.0564 |
| ACAGCG | 0.265 ± 0.00461 | 0.381 ± 0.0624 |
| CCGTCC | 0.206 ± 0.0173 | 0.337 ± 0.0624 |
| CTGCGC | 0.08 ± 0.0196 | 0.173 ± 0.0775 |
| CCTCCG | 0.252 ± 0.0142 | 0.367 ± 0.0686 |
| AGCCCG | 0.14 ± 0.0115 | 0.253 ± 0.0774 |
| CGCAGC | 0.0883 ± 0.014 | 0.191 ± 0.0678 |
| CGTTGC | 0.331 ± 0.00332 | 0.435 ± 0.0499 |
| CTCCGC | 0.169 ± 0.0169 | 0.271 ± 0.0458 |
| AGGCCA | 0.313 ± 0.0175 | 0.446 ± 0.0657 |
| CTGCGA | 0.28 ± 0.0255 | 0.404 ± 0.0745 |

| Sequence | binding signal [1] [fold-change vs cycle 0] | binding signal [2] [fold-change vs cycle 0] |
| --- | --- | --- |
| ACCGAC | 0.345 ± 0.0112 | 0.497 ± 0.0584 |
| GAGCCC | 0.184 ± 0.0121 | 0.331 ± 0.0823 |
| GCGTCA | 0.266 ± 0.00412 | 0.39 ± 0.0541 |
| AGCGCA | 0.18 ± 0.00997 | 0.305 ± 0.097 |
| GGCGAA | 0.216 ± 0.00992 | 0.36 ± 0.0782 |
| CCGCCA | 0.105 ± 0.00392 | 0.218 ± 0.0543 |
| GCTCCC | 0.239 ± 0.0043 | 0.357 ± 0.0785 |
| CGTCGA | 0.282 ± 0.0144 | 0.423 ± 0.0617 |
| GAGGCA | 0.367 ± 0.0203 | 0.505 ± 0.1 |
| CGGGCA | 0.116 ± 0.00794 | 0.223 ± 0.0617 |
| AGCGGC | 0.0644 ± 0.00817 | 0.177 ± 0.0591 |
| TGCCCA | 0.29 ± 0.00772 | 0.437 ± 0.0679 |
| GGCCCC | 0.0767 ± 0.0129 | 0.183 ± 0.0665 |
| CCCCAC | 0.272 ± 0.0152 | 0.375 ± 0.0668 |
| CATGCG | 0.296 ± 0.011 | 0.441 ± 0.076 |
| GCCCAA | 0.245 ± 0.0152 | 0.387 ± 0.0671 |
| CACGCG | 0.116 ± 0.0104 | 0.214 ± 0.0541 |
| ACCCGC | 0.145 ± 0.00827 | 0.259 ± 0.0632 |
| CGGTGC | 0.129 ± 0.00419 | 0.238 ± 0.0719 |
| GCGGCA | 0.0597 ± 0.00711 | 0.158 ± 0.0724 |
| CGCAGA | 0.265 ± 0.0309 | 0.379 ± 0.0778 |
| GGGCCA | 0.129 ± 0.0234 | 0.254 ± 0.0851 |
| CGGCCA | 0.0795 ± 0.00952 | 0.19 ± 0.0619 |
| CGTCGC | 0.097 ± 0.00631 | 0.194 ± 0.077 |
| CTCGCA | 0.319 ± 0.0197 | 0.471 ± 0.0656 |
